Screening data from PubChem BioAssay.
mHTT CaM bind: disrupts binding of mutant huntingtin to calmodulin; AlphaScreen His-mHTT/GST-CaM binding, luminescence; inhibition, % at 15 µM; 3.6% of 190,000 active; AID 1671202
Pf apPOL inh: Pf-apPOL DNA polymerase inhibition | Recombinant Pf-apPOL, molecular beacon fluorescence, 1.5 h | inhibition, % at 10 µM | 0.25% of 210,000 active
Large screens that a line does not name were inactive. This excerpt belongs to a sample that is enriched for hits. No stated cut-off is given here; in the data, active means inhibition above about 50%; inactive means the rest.

CCc1cccc(NC(=O)C2CCc3nc(N4CCN(C(C)=O)CC4)sc3C2)c1 (stereo not given)	none
COc1ccc(C2CC(c3cccc(Br)c3)Nc3ncnn32)c(OC)c1 (stereo not given)	none
Cc1ccc(C(=O)O)cc1N1C(=O)CCC1=O	none
Cc1nc(Nc2ccc(F)cc2)c2cc(C)sc2n1	none
Cc1nc2c(-c3ccc(Cl)cc3)c(C)nn2c(N)c1-c1ccccc1	none
COC(=O)CNC(=O)N1CCC2(CC1)Nc1ccccc1-n1cccc12	none
CN(C)c1cccc(C(=O)Nc2ccc3ncnc(N4CCCC4)c3c2)c1	mHTT CaM bind 76
CC(=O)NCc1csc(C2CCN(C(=O)c3cccc(F)c3)CC2)n1	none
CC1=NN(C(=O)c2cccc(O)c2)C(O)(c2ccc(Br)cc2)C1 (stereo not given)	none
Cn1nccc1-c1cccc(-c2noc(C=Cc3ccccc3)n2)c1	none
Cc1cc(C)c(C(=O)N2CCC(CC(=O)NC3CCCCCC3)CC2)[nH]1	none
O=C(c1ccc2c(c1)C1C=CCC1C(c1cccc([N+](=O)[O-])c1)N2)N1CCCCC1 (stereo not given)	mHTT CaM bind 81
CCn1cc2c3c(cccc31)CN(C(=O)c1ccc(OC)c(F)c1)CC2	mHTT CaM bind 52.2
N#Cc1c(N)nc2c(c1-c1ccc(Cl)cc1)CCC2	none
CCNc1ccc(Br)cc1-c1nc2ccccc2n(CC)c1=O	mHTT CaM bind 52
CC(C)(C)C(=O)Nc1nnc(C2CC(=O)N(c3ccccc3)C2)o1 (stereo not given)	none
CC(=O)N1CCC2(CC1)Nc1cccnc1NC2=NCc1ccccc1	none
CCOC(=O)C1CCN(C(=O)C2(c3ccc(NC(C)=O)cc3)CCCCC2)CC1	none
CCC(C)c1ccc(NC(=O)CCC(=O)O)cc1 (stereo not given)	none
Oc1ccc(Cl)cc1Sc1cc(Cl)ccc1O	mHTT CaM bind 97.8 (no result: Pf apPOL inh)
CCCc1ccc(Oc2c(-c3ccc(O)cc3O)n[nH]c2C)cc1	mHTT CaM bind 80
CSC1=N/C(=C/c2ccc(Br)cc2)C(=O)S1	none
COc1ccc(N=C2C(=O)Nc3ccc(C)c(Br)c32)cc1	mHTT CaM bind 64
O=C(NCCS(=O)(=O)N1CCN(c2ncccn2)CC1)c1cc2ccccc2o1	none
COc1cc(C)c(CNc2cc(C)ccc2OC)cc1C	mHTT CaM bind 89
COCCn1cc2c3c(cccc31)CN(C(=O)Nc1cc(F)cc(F)c1)CC2	none
CC(=O)N(C(C)=O)c1ncc2c([nH]c3ccccc32)c1C#N	mHTT CaM bind 83
COC(=O)c1c[nH]c2ccccc12	none (no result: mHTT CaM bind)
O=C(NCC1CC1)C1CC(c2ccccc2)CN(C(=O)c2cccc(F)c2)C1 (stereo not given)	none
COC(=O)c1ccc2c(c1)C(=O)C(=Cc1ccc(N(C)C)cc1)O2	none
O=C(Nc1nnc(-c2ccsc2)o1)c1ccccn1	mHTT CaM bind 100
Cc1nc2c(C(=O)NC3CC3)cnn2c(C)c1Cc1cccc(Br)c1	mHTT CaM bind 92
COc1ccc(C(C#N)N2N=C(C)CC2c2ccccc2)cc1OC (stereo not given)	none
CCn1c(=O)c([N+](=O)[O-])c(NCCCN(C)C)c2ccccc21	none
Cc1cc(F)ccc1NC(=O)Cc1nnc(-c2ccc3ncccc3c2)o1	none
Cc1nc2c(C(=O)NC3CCCCC3)cnn2c(C)c1Cc1ccc(Cl)cc1	none
Cc1ccc(CN=Cc2[nH]c3ccc(Br)c(Cl)c3c2O)cc1	none
COc1cc(C(=O)N2CCN(Cc3ccc(Cl)cc3)CC2)cc(OC)c1OC	none
O=C(CN1CCC(c2nc(-c3ccccc3Cl)no2)CC1)Nc1ccccc1Cl	none
O=C(NCCc1cccs1)c1cccc(N2CCNC(c3ccccc3)C2)n1 (stereo not given)	mHTT CaM bind 87
Cc1cccc(NC(=O)Cn2nc(-c3cccs3)ccc2=O)n1	none
CCC1CN2C=NC(N3CCN(C(=O)Nc4ccc(OC)c(Cl)c4)CC3)=CC2=N1 (stereo not given)	none
O=C(c1ccccc1)N1CCc2c(nc3cc(-c4ccccc4)[nH]n3c2=O)C1	Pf apPOL inh 51
COc1cccc(C(=O)N2CCN(c3ccc(Nc4ccccn4)nn3)CC2)c1OC	none
Brc1cc2c(cc1[C@H]1Nc3ccccc3[C@H]3C=CC[C@H]31)OCO2	none (no result: mHTT CaM bind)
Cc1[nH]nc(-c2ccc(O)cc2O)c1Oc1ccccc1F	none
CCOc1ccccc1C(=O)Nc1c2c(nn1-c1ccc(C)cc1)CSC2	none
Cc1nc2c(C(=O)NC3CC3)cnn2c(C)c1Cc1ccc(F)cc1	mHTT CaM bind 64
CN(CC(=O)N1N=C(c2cccs2)CC1c1ccccc1Cl)C(=O)C1CC1 (stereo not given)	none
CN(C)Cc1cc(Cl)ccc1O	none
CCOc1ncccc1C(=O)Nc1ccc(-c2ccccc2)cc1	none
CC(C)CC1C(=O)N(Cc2cn(CCC3OCCCO3)nn2)CCS(=O)(=O)N1Cc1ccc(-c2cccc(N(C)C)c2)cc1 (stereo not given)	mHTT CaM bind 69
O=C(Nc1nnc(CCS(=O)(=O)c2ccccc2)o1)C1COc2ccccc2O1 (stereo not given)	mHTT CaM bind 65.3
CCN1CCn2cc(C(=O)NCc3ccc(C(F)(F)F)cc3)nc2C1	mHTT CaM bind 97.1
CCn1c(=O)c2c(ncn2C(C)C)n(-c2cccc(Cl)c2)c1=O	none
O=c1oc2c(-c3ccc(Cl)cc3)cc(O)cc2s1	mHTT CaM bind 80
O=C(NCc1csc(C2CCCN(C(=O)c3c(F)cccc3F)C2)n1)C1CCC1 (stereo not given)	none
Cc1ccc(-c2csc(/C(C#N)=C/Nc3cccc(F)c3)n2)cc1	none
Cc1c(NC(=O)c2ccccc2I)cccc1-c1nc2ccccc2s1	none
Cc1cccc(C2CC(c3ccc(F)cc3)Nc3nc(N)nn32)c1 (stereo not given)	none
CCCCN(CCCNC(=O)C1CC(=O)N(CCc2ccccc2)C1)c1ccccc1 (stereo not given)	mHTT CaM bind 80
C=C1CCN([C@@H](CC(C)C)C(=O)NCc2cc(OC)c(OC)c(OC)c2)S(=O)(=O)c2ccccc21	none
COc1ccccc1C1CC(c2ccc(Cl)c(Cl)c2)Nc2nc(N)nn21 (stereo not given)	mHTT CaM bind 99
COc1ccc(C2C=C(c3ccc(Cl)cc3)Nc3ncnn32)c(OC)c1 (stereo not given)	none
Cc1cccc(-c2nc3n(n2)C(c2ccc(O)cc2)C2=C(CC(C)(C)CC2=O)N3)c1 (stereo not given)	none
CC1=C(/C=C/c2ccc(Cl)cc2Cl)C(=O)c2ccccc2C1=O	mHTT CaM bind 68
CN(C)c1ccc(/C=C2\N=C(c3cccc([N+](=O)[O-])c3)OC2=O)cc1	Pf apPOL inh 96.8
CCc1cccc(C)c1NC(=O)c1ccc(OC)c([N+](=O)[O-])c1	none
O=C(Cn1ccc2ccc(N3CCCCCC3)nc21)NC1CCCCC1	mHTT CaM bind 50.2
COc1ccc(C(=O)N2CCC(O)(c3ccccc3)C(N(C)C)C2)cn1 (stereo not given)	none
Cc1ccc(C(=O)N2CCC(c3noc(N)c3C(C)C)CC2)cc1F	none
CCCC12CN3CC(C)(CN(C1)C3c1ccc(O)c(O)c1)C2=O (stereo not given)	none
Cc1cc(Nc2ccc(C(N)=O)cc2)n2nc(C)c(-c3ccccc3)c2n1	mHTT CaM bind 74.4
